Among the data in PubChem BioAssay AID463173 (ICCB-Longwood Screening Facility, Harvard Medical School, 2010) are survival values, retold here.

In all, about 52,000 compounds went through this assay and about 4,300 (8.3%) were called active. For the sample, actives were picked, then their nearest neighbours and some compounds at random. A number with no mark means an inactive call. No stated cut-off is given here; in the data, active means survival mostly below about 52% (no sharp cut-off); inactive means mostly above about 56%.

This test has as its system DeltatarO mutant. Description: S. aureus survival, RN4220 and DeltatarO strains – OD600, teichoic acid synthesis inhibitors, primary screen (AID 463173). As to conditions: S. aureus RN4220 wild type/DeltatarO growth, OD600, 18 h, hits give low values, screened at 18.75 µg/mL (by protocol).
As for `Cc1ccc(C)c(N2CCN(C(=O)Cn3cnc4onc(-c5ccc(F)cc5)c4c3=O)CC2)c1`, the survival is 83%.
As for `Cc1ccc(S(=O)(=O)c2nnn3c2nc(N2CCC(C)CC2)c2cc(Cl)ccc23)cc1C`, the survival was 78%.
To `COc1cc(Cl)c(C)cc1NC(=O)CSc1cc(=O)n(C)c2cc(Cl)ccc12` belongs 63%; to `CC(=O)c1cccc(-n2c(=O)c3c4c(sc3n(CC(=O)Nc3ccccc3F)c2=O)CN(C(C)=O)CC4)c1`, 123%.
To `Cc1ccc(NC(=O)C2CCN(c3nc4ccccc4nc3C(F)(F)F)CC2)cc1F` belongs 46% (active); to `Cc1cccc(N(C)C(=O)Cc2c(C(=O)O)[nH]c3ccccc23)c1`, 134%; to `Cc1ccc2oc(-c3ccc(C)c(NC(=O)c4ccc(-c5ccccc5[N+](=O)[O-])o4)c3)nc2c1`, 68%.
To `COc1cc(NC(=O)c2cccc3c2C(=O)N(C2CCCCC2)C3)cc(OC)c1OC` belongs 53%; to `Cc1cc(C)cc(NC(=O)C(=O)NCCc2sc(-c3cccc(F)c3)nc2C)c1`, 80%.
As to `COc1ccc(C(CC(=O)Nc2ccc(F)c(Cl)c2)N2Cc3ccccc3C2=O)cc1OC` (stereo not drawn), the survival is 75%.
To `CCOc1cc(/C=C(\C#N)C(=O)Nc2ccc(C)cc2)ccc1OCc1cc(=O)n2nc(CC)sc2n1` belongs 68%; to `N#Cc1c(Nc2ccccc2)sc(C(=O)c2cccs2)c1N`, 75%; to `CCOC(=O)c1cc(C)n(CC2CCC(C(=O)Nc3ccc(Cl)cc3)CC2)c1C` (stereo not drawn), 46% (active).
To `Cc1ccc(-n2nc(C)c3c(C(F)(F)F)cc(-c4cccnc4)nc32)cc1Cl` belongs 53%; to `CCOc1ccccc1NC(=O)C(C)N(c1ccccc1)S(C)(=O)=O` (stereo not drawn), 91%; to `Cc1cc(C)cc(NC(=O)c2cc(S(=O)(=O)NCCC3=CCCCC3)ccc2F)c1`, 67%.
With `O=C(CSC1=NC2CCCCC2N1)N1CCOCC1` (stereo not drawn) the figure was 83%; with `COc1cccc(CNC(=O)CCC(=O)N2CC(C)Sc3ccccc32)c1` (stereo not drawn), 51% (active); with `Cc1c(Cl)cccc1NC(=O)c1cc(-c2cccc(Cl)c2)on1`, 61%.
With `CCC(Cc1ccccc1)NC(=O)c1csc2c1CCCCC2` (stereo not drawn), the survival was 125%.
To `CSc1ccccc1NC(=O)CSc1ncccn1` belongs 108%.
Consider `CC1=C(C(=O)NCc2ccccc2C)C2(CCCCCC2)OC1=O`, for which the survival was 78%.
To `COc1ccccc1CNC(=O)c1ccc2c(c1)N(Cc1c(F)cccc1Cl)C(=O)CS2` belongs 43% (active); to `CCOC(=O)c1ccc(N2C(=O)c3n[nH]c(-c4cccs4)c3C2c2cccc(F)c2)cc1` (stereo not drawn), 105%.
With `CCc1cc(=O)[nH]c(SCc2nc(-c3ccc(C(F)(F)F)cc3)no2)n1` the figure was 32% (active); with `CC1CCCCN1C(=O)c1cc(-c2ccccc2)on1` (stereo not drawn), 88%; with `CCc1ccc(NCc2cc3ccc(OC)cc3n(CC(=O)Nc3ccc(F)cc3F)c2=O)cc1`, 79%.
As to `COc1cccc(-n2cc(C(=O)OCc3ccc(Cl)cc3)c3ccccc3c2=O)c1`, the survival was 85%.
